We go through 37 sequences from paper PMC11006913.

Common to all, as to test: PBM; 200 nM protein, PBS
Conditions in all cases: dsDNA, one strand shown

The target in experiment [1] is PROP1 (Homo sapiens, UniProt O75360 56-141).
Experiment [2] deals with PROP1 (Homo sapiens, UniProt O75360 56-141, R99H).
Experiment [3] concerns the target PROP1 (Homo sapiens, UniProt O75360 56-141, F88S).
Experiment [4] concerns the target ALX3 (Homo sapiens, UniProt O95076 139-225).
A further experiment has as its target T1, PAX4 (Homo sapiens, UniProt O43316 9-242, F177Y).
T1 sequence: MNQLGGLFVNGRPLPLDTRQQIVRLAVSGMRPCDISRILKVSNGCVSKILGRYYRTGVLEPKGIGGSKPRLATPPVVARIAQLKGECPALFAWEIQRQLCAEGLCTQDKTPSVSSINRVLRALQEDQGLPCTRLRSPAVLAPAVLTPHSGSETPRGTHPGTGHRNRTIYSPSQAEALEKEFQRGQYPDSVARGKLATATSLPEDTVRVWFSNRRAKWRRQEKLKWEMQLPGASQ

The next experiment has as its target T2, NKX2-4 (Homo sapiens, UniProt Q9H2Z4 175-261, R246Q).
T2 sequence: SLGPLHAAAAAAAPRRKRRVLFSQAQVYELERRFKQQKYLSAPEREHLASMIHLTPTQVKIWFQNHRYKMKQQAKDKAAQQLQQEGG

Experiment [5] concerns the target ALX3 (Homo sapiens, UniProt O95076 139-225, N203S).
For experiment [6], the target named is VAX1 (Homo sapiens, UniProt Q5SQQ9 86-172).
Experiment [7] deals with VAX1 (Homo sapiens, UniProt Q5SQQ9 86-172, T142I).
The target of experiment [8] is VAX1 (Homo sapiens, UniProt Q5SQQ9 86-172, K157R).
Sequence of VAX1 (Homo sapiens, UniProt Q5SQQ9 86-172, K157R) (Q5SQQ9 86-172 K157R): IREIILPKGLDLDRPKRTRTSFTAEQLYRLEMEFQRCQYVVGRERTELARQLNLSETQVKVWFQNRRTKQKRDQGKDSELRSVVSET

Sequence of PROP1 (Homo sapiens, UniProt O75360 56-141, R99H) (O75360 56-141 R99H): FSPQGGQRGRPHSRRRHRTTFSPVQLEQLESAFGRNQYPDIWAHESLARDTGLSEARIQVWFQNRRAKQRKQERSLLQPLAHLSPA
Sequence of ALX3 (Homo sapiens, UniProt O95076 139-225) (O95076 139-225): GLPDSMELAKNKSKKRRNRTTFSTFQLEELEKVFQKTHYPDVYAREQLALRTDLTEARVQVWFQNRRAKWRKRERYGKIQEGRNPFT
Sequence of PROP1 (Homo sapiens, UniProt O75360 56-141) (O75360 56-141): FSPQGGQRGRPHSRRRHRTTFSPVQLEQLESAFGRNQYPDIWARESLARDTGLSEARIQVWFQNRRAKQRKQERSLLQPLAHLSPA
Sequence of PROP1 (Homo sapiens, UniProt O75360 56-141, F88S) (O75360 56-141 F88S): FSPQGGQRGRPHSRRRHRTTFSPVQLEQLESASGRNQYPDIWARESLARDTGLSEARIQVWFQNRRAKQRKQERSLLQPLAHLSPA
Sequence of VAX1 (Homo sapiens, UniProt Q5SQQ9 86-172, T142I) (Q5SQQ9 86-172 T142I): as the sequence (Q5SQQ9 86-172 K157R) above, with T57I, R72K counted along it
Sequence of VAX1 (Homo sapiens, UniProt Q5SQQ9 86-172) (Q5SQQ9 86-172): as the sequence (Q5SQQ9 86-172 K157R) above, with R72K counted along it
Sequence of ALX3 (Homo sapiens, UniProt O95076 139-225, N203S) (O95076 139-225 N203S): as the sequence (O95076 139-225) above, with N65S counted along it

On to AAATACAT, for which the binding signal with PROP1 [1] was 8.5 upbm affinity estimate (log intensity, higher = more binding, comparable within an allelic series); in the experiment with PROP1 [2] it was 7.91 upbm affinity estimate (log intensity, higher = more binding, comparable within an allelic series). As to GTCTCGAA, the binding signal with PROP1 [1] is 6.78 upbm affinity estimate (log intensity, higher = more binding, comparable within an allelic series); with PROP1 [2], 6.8 upbm affinity estimate (log intensity, higher = more binding, comparable within an allelic series); with PROP1 [3], 7.1 upbm affinity estimate (log intensity, higher = more binding, comparable within an allelic series).

GACGACAA: the binding signal in the experiment with PROP1 [1] was 7.4 upbm affinity estimate (log intensity, higher = more binding, comparable within an allelic series). Consider TAATACTA, for which the binding signal with ALX3 [4] was 10.2 upbm affinity estimate (log intensity, higher = more binding, comparable within an allelic series). With ATAATTCG, the binding signal with PAX4 is 11 upbm affinity estimate (log intensity, higher = more binding, comparable within an allelic series). On to AATTCCGA, for which the binding signal was 8.08 upbm affinity estimate (log intensity, higher = more binding, comparable within an allelic series) with PROP1 [1] and 7.85 upbm affinity estimate (log intensity, higher = more binding, comparable within an allelic series) with PROP1 [2]. In the case of AAGAATAT, the binding signal with PROP1 [1] is 8.06 upbm affinity estimate (log intensity, higher = more binding, comparable within an allelic series).

Turning to AACAAGTG, the binding signal with NKX2-4 is 12.9 upbm affinity estimate (log intensity, higher = more binding, comparable within an allelic series). Take AAAAATAA: the binding signal with ALX3 [4] was 9.76 upbm affinity estimate (log intensity, higher = more binding, comparable within an allelic series). Take ATCTTAAC: the binding signal in the experiment with PROP1 [1] is 8.34 upbm affinity estimate (log intensity, higher = more binding, comparable within an allelic series); in the experiment with PROP1 [2] it was 7.85 upbm affinity estimate (log intensity, higher = more binding, comparable within an allelic series); with PROP1 [3], 7.45 upbm affinity estimate (log intensity, higher = more binding, comparable within an allelic series).

For GTAATAAC, the binding signal in the experiment with ALX3 [4] was 10.7 upbm affinity estimate (log intensity, higher = more binding, comparable within an allelic series).

Consider TGATTACA, for which the binding signal is 9.42 upbm affinity estimate (log intensity, higher = more binding, comparable within an allelic series) with PROP1 [1]; 8.57 upbm affinity estimate (log intensity, higher = more binding, comparable within an allelic series) with PROP1 [2]; 7.5 upbm affinity estimate (log intensity, higher = more binding, comparable within an allelic series) in the experiment with PROP1 [3]. As for ATTTCCTA, the binding signal in the experiment with PROP1 [1] was 7.97 upbm affinity estimate (log intensity, higher = more binding, comparable within an allelic series). Consider AAAATGGG, for which the binding signal with PROP1 [1] is 7.94 upbm affinity estimate (log intensity, higher = more binding, comparable within an allelic series). For GGTTGTTA, the binding signal with ALX3 [4] is 9.57 upbm affinity estimate (log intensity, higher = more binding, comparable within an allelic series); with ALX3 [5] it was 8.28 upbm affinity estimate (log intensity, higher = more binding, comparable within an allelic series). Consider TGTAGTAA, for which the binding signal in the experiment with PROP1 [1] was 8.45 upbm affinity estimate (log intensity, higher = more binding, comparable within an allelic series); with PROP1 [2], 8 upbm affinity estimate (log intensity, higher = more binding, comparable within an allelic series).

Turning to AGTTAGAG, the binding signal with PROP1 [1] was 7.87 upbm affinity estimate (log intensity, higher = more binding, comparable within an allelic series). On to AATACTAC, for which the binding signal with PROP1 [1] is 7.84 upbm affinity estimate (log intensity, higher = more binding, comparable within an allelic series). Regarding ACTCTTGA, the binding signal in the experiment with NKX2-4 was 12.9 upbm affinity estimate (log intensity, higher = more binding, comparable within an allelic series). For GCATTACA, the binding signal in the experiment with PROP1 [1] was 8.11 upbm affinity estimate (log intensity, higher = more binding, comparable within an allelic series); with PROP1 [2], 7.66 upbm affinity estimate (log intensity, higher = more binding, comparable within an allelic series). Turning to ACTATTAT, in the experiment with ALX3 [4], the binding signal was 10.4 upbm affinity estimate (log intensity, higher = more binding, comparable within an allelic series).

As for ATCATATA, in the experiment with PAX4, the binding signal was 10.6 upbm affinity estimate (log intensity, higher = more binding, comparable within an allelic series).

Turning to TGAGATAA, in the experiment with ALX3 [4], the binding signal was 9.8 upbm affinity estimate (log intensity, higher = more binding, comparable within an allelic series). With CCCGACAC, the binding signal in the experiment with PROP1 [1] is 6.59 upbm affinity estimate (log intensity, higher = more binding, comparable within an allelic series); with PROP1 [2], 6.79 upbm affinity estimate (log intensity, higher = more binding, comparable within an allelic series); with VAX1 [6], 6.71 upbm affinity estimate (log intensity, higher = more binding, comparable within an allelic series); in the experiment with PROP1 [3], 6.7 upbm affinity estimate (log intensity, higher = more binding, comparable within an allelic series); with VAX1 [7] it was 6.92 upbm affinity estimate (log intensity, higher = more binding, comparable within an allelic series); in the experiment with VAX1 [8], 6.92 upbm affinity estimate (log intensity, higher = more binding, comparable within an allelic series). On to ATTGTGAG, for which the binding signal in the experiment with PROP1 [1] was 8.01 upbm affinity estimate (log intensity, higher = more binding, comparable within an allelic series). For the sequence TAAAAGTA, the binding signal in the experiment with ALX3 [4] is 9.06 upbm affinity estimate (log intensity, higher = more binding, comparable within an allelic series).

TTACTCAA: the binding signal in the experiment with PROP1 [1] is 8.57 upbm affinity estimate (log intensity, higher = more binding, comparable within an allelic series); with PROP1 [2], 7.91 upbm affinity estimate (log intensity, higher = more binding, comparable within an allelic series); with VAX1 [6] it was 9.78 upbm affinity estimate (log intensity, higher = more binding, comparable within an allelic series); in the experiment with PROP1 [3], 7.39 upbm affinity estimate (log intensity, higher = more binding, comparable within an allelic series); with VAX1 [7], 9.49 upbm affinity estimate (log intensity, higher = more binding, comparable within an allelic series); with VAX1 [8], 9.35 upbm affinity estimate (log intensity, higher = more binding, comparable within an allelic series).

Consider ATAGAAAA, for which the binding signal with ALX3 [4] was 8.94 upbm affinity estimate (log intensity, higher = more binding, comparable within an allelic series).

In the case of CATATTGA, in the experiment with ALX3 [4], the binding signal is 9.37 upbm affinity estimate (log intensity, higher = more binding, comparable within an allelic series). Turning to ATTGTCTC, the binding signal in the experiment with PROP1 [1] is 7.7 upbm affinity estimate (log intensity, higher = more binding, comparable within an allelic series). Still for that read-out and setting: for AATAGTCC the value was 8.13 upbm affinity estimate (log intensity, higher = more binding, comparable within an allelic series). In the case of GATATGGA, the binding signal with ALX3 [4] is 9.24 upbm affinity estimate (log intensity, higher = more binding, comparable within an allelic series). Regarding ACACTCGA, the binding signal with NKX2-4 is 12.9 upbm affinity estimate (log intensity, higher = more binding, comparable within an allelic series). Turning to AACAATCC, in the experiment with PROP1 [1], the binding signal was 7.92 upbm affinity estimate (log intensity, higher = more binding, comparable within an allelic series).

As to CCGGGCTA, the binding signal was 6.87 upbm affinity estimate (log intensity, higher = more binding, comparable within an allelic series) in the experiment with PROP1 [1]; 6.89 upbm affinity estimate (log intensity, higher = more binding, comparable within an allelic series) in the experiment with PROP1 [2]; 6.52 upbm affinity estimate (log intensity, higher = more binding, comparable within an allelic series) with PROP1 [3]. Turning to ATTATGTG, the binding signal with PAX4 is 10.9 upbm affinity estimate (log intensity, higher = more binding, comparable within an allelic series). Consider CCAAACAA, for which, in the experiment with ALX3 [4], the binding signal was 8.78 upbm affinity estimate (log intensity, higher = more binding, comparable within an allelic series).
